PubChem BioAssay (Tox21)
Results filed as inconclusive are left out. Calls of active or inactive are those of the source. Unless noted, calls follow the shape of the full dose curve.

Tests used:
[1] = Nuclear factor erythroid 2-related factor 2/antioxidant responsive element (Nrf2/ARE) small molecule agonists: luciferase reporter gene qHTS assay in human keratinocytes (AID 1919969); also: nearly all actives have a fitted effect of over 35% in size; also: potency is read from the fitted curve at half-maximal effect
[2] = target: Gonadotropin-releasing hormone receptor (Homo sapiens) (UniProt P30968); assay: Human gonadotropin-releasing hormone receptor (GnRHR) small molecule agonists, calcium flux assay in GnRHR-HEK293 cells (AID 1920063); also: nearly all actives have a fitted effect of over 35% in size; also: potency is read from the fitted curve at half-maximal effect
Sequence of Gonadotropin-releasing hormone receptor (Homo sapiens) (P30968 whole entry, looked up): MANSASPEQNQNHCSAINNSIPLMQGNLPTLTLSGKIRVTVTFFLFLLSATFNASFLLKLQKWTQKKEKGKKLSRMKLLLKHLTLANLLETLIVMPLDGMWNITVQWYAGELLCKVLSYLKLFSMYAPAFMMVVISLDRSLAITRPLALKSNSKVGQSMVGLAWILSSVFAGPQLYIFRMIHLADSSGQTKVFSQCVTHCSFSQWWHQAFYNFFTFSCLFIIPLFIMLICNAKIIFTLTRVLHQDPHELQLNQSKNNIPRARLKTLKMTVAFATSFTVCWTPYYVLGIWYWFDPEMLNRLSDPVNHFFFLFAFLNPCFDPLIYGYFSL
Method in brief: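 Calcium-dye fluorescence, Ex/Em=480/540, recorded every 1 sec over 3 min after compound addition to GnRHR-HEK293 cells. Cells had been seeded 18 hours earlier and dye-loaded for 1 hour at 37 C. Fifteen concentrations, triplicates.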

[3] = target: KiSS-1 receptor (Homo sapiens) (UniProt Q969F8); assay: Human kisspeptin (KISS1R) small molecule agonists, calcium flux assay in KISS1R-HEK293 cells (AID 1920064; active = well fitted activation curve with a large enough effect in the repeat runs; also: potency is read from the fitted curve at half-maximal effect)
Sequence of KiSS-1 receptor (Homo sapiens) (Q969F8 whole entry, looked up): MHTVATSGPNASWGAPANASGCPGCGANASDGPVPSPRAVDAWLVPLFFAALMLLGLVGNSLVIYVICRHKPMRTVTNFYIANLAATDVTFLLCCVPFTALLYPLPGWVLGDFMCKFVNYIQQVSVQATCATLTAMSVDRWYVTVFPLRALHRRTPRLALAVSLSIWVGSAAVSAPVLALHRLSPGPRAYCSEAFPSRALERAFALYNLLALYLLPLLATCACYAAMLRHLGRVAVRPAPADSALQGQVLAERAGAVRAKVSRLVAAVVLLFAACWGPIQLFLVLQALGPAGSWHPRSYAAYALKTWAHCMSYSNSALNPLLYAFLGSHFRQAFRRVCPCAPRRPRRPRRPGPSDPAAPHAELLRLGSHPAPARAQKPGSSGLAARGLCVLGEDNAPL
Method in brief: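 Calcium flux read-out: kinetic fluorescence at Ex/Em=480/540, 1 s intervals over 3 min, after pin-tool compound addition to dye-loaded KISS1R-HEK293 cells. Fifteen concentrations, triplicates.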

[4] = G protein-coupled receptor (GPCR) small molecule agonists, calcium flux assay: HEK293 wild type cell line counter screen (AID 1920065); also: potency is read from the fitted curve at half-maximal effect
Method in brief: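 Agonist mode; 18 h seeding at 37 C, 1 h dye load at 37 C; compounds pinned from DMSO, ATP as positive control; kinetic fluorescence 480/540 nm, 3 min, 1 s reads; 15 concentrations, triplicate.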

[5] = p53 small molecule agonists, cell-based qHTS assay with human liver microsomes: qHTS cell viability counter screen (AID 1963579); also: nearly all actives have a fitted effect of over 45% in size; also: potency is read from the fitted curve at half-maximal effect
Method in brief: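 Viability of p53RE-bla cells is measured as CellTiter-Glo luminescence following a 16 h, 37 C incubation with compound, liver microsomes from human donors and NADPH.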

[6] = p53 small molecule agonists, cell-based qHTS assay with rat liver microsomes: qHTS cell viability counter screen (AID 1963580); also: nearly all actives have a fitted effect of over 45% in size
Method in brief: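 After the beta-lactamase ratio was read, CellTiter-Glo was added to the same wells and luminescence measured at 30 min; cells had been treated 16 h at 37 C with compounds, rat liver microsomes and NADPH (0.5 mg/mL final each).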

[7] = p53 small molecule agonists, cell-based qHTS assay: qHTS cell viability counter screen (AID 1963581); also: nearly all actives have a fitted effect of over 45% in size
Method in brief: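 Cytotoxicity read-out: ATP-based luminescence (CellTiter-Glo, 30 min RT) measured in the same wells as the p53 reporter assay, HCT-116 p53RE-bla cells, 16 h compound exposure at 37 C.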

[8] = cAMP Responsive Elements (CRE) small molecule antagonists, cell-based qHTS assay (AID 1963591; active = well fitted inhibition curve with a large enough effect in the signal ratio in the repeat runs, not every such curve was filed as active; the % refers to the signal ratio)
Method in brief: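 HEK293T CRE-bla; 18 h preincubation; compound pin-transfer; NKH477 0.25 uM final, 3 h, 37 C; LiveBLAzer FRET substrate 2 h RT.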

[9] = target: Beta-2 adrenergic receptor (Homo sapiens) (UniProt P07550); assay: Adrenergic beta2 receptor (ADRB2) small molecule antagonists, cell-based qHTS assay (AID 1963592); also: nearly all actives have a fitted effect of over 50% in size; also: potency is read from the fitted curve at half-maximal effect
Sequence of Beta-2 adrenergic receptor (Homo sapiens) (P07550 whole entry, looked up): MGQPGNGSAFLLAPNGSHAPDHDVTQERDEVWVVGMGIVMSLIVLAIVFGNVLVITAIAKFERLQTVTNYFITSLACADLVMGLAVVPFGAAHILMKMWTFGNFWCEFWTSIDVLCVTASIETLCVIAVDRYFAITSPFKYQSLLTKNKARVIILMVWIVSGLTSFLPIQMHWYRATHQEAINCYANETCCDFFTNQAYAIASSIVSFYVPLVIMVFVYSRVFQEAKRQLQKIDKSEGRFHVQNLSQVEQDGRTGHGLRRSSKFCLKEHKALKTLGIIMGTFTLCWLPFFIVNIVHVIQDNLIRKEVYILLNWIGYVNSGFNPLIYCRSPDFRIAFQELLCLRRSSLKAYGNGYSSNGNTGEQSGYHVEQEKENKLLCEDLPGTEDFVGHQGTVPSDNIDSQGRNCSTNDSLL
Method in brief: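 Assay format: CHO-ADRB2 cells, 18-20hr seeding at 37C/5% CO2, then compound plus 1nM isoproterenol agonist mix for 0.5hr RT. Homogeneous time-resolved fluorescence cAMP detection after 1hr, expressed as 665/615 nm ratio.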

[10] = target: Beta-2 adrenergic receptor (Homo sapiens) (UniProt P07550); assay: Adrenergic beta2 receptor (ADRB2) small molecule agonists, cell-based qHTS assay (AID 1963593);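 also: CHO cells stably overexpressing human ADRB2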
Method in brief: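 CHO cells stably over-expressing ADRB2 were plated overnight at 37C, then dosed with compounds plus a stimulation mix containing 100uM IBMX and 25uM Ro-20-1724 for 0.5hr at room temperature. cAMP was measured by HTRF competition, 1hr.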

[11] = target: D(2) dopamine receptor (Homo sapiens) (UniProt P14416); assay: Dopamine D2 receptor (DRD2) small molecule agonists, cell-based qHTS assay (AID 1963594); also: nearly all actives have a fitted effect of over 35% in size; also: potency is read from the fitted curve at half-maximal effect
Sequence of D(2) dopamine receptor (Homo sapiens) (P14416 whole entry, looked up): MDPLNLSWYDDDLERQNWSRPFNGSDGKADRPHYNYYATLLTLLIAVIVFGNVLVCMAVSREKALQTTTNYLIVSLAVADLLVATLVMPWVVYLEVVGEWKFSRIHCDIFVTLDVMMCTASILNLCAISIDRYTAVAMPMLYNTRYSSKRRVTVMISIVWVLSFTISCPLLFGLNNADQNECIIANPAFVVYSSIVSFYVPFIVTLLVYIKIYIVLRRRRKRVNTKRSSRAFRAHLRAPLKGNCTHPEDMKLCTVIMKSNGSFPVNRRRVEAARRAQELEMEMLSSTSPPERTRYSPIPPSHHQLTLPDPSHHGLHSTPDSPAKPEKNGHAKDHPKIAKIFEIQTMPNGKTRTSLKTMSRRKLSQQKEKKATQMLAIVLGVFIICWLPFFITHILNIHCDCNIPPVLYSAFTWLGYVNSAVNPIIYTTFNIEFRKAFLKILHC
Method in brief: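 HEK293 cells stably expressing human DRD2, pre-treated with PDE inhibitor Ro20-1724 (0.1 mM final) and compound 10 min at room temperature, then stimulated with NKH477 (200nM […]) for 30 min. cAMP read by HTRF (665/620 nm).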

[12] = target: D(2) dopamine receptor (Homo sapiens) (UniProt P14416); assay: Dopamine D2 receptor (DRD2) small molecule antagonists, cell-based qHTS assay (AID 1963595; active = well fitted inhibition curve with a large enough effect in the signal ratio in the repeat runs, with a control signal flat; the % refers to the signal ratio)
Method in brief: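 DRD2-HEK293; 0.1 mM Ro20-1724; cpd 10 min RT; NKH477 200 nM + quinpirole 12 nM, 30 min RT; HTRF cAMP (cAMP-d2/anti-cAMP cryptate), 665/620 nm ratio after 1 h.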

[13] = target: 5-hydroxytryptamine receptor 2A (Homo sapiens) (UniProt P28223); assay: 5-hydroxytryptamine receptor 2A (HTR2A) small molecule antagonists, cell-based qHTS assay (AID 1963586); also: nearly all actives have a fitted effect of over 45% in size
Sequence of 5-hydroxytryptamine receptor 2A (Homo sapiens) (P28223 whole entry, looked up): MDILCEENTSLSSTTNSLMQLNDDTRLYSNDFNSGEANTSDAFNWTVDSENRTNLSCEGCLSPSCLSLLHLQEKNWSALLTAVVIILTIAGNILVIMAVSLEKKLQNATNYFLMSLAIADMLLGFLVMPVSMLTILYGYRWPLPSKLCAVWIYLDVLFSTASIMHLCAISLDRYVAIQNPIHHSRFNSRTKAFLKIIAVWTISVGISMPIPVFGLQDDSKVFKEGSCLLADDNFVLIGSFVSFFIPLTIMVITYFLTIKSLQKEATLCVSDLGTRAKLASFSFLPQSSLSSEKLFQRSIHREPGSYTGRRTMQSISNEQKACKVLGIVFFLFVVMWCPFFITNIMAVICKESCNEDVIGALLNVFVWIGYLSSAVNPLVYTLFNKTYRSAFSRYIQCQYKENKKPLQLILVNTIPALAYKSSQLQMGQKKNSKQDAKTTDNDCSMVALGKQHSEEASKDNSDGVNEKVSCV
Method in brief: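 CHO cells stably expressing human HTR2A were plated for 18 h at 37 C, then loaded with calcium dye for 1 h. Compounds were preincubated 5 min at room temperature before DOI (4 nM solution) was added. Kinetic fluorescence was read for 3 min.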

[14] = target: 5-hydroxytryptamine receptor 2A (Homo sapiens) (UniProt P28223); assay: 5-hydroxytryptamine receptor 2A (HTR2A) small molecule agonists, cell-based qHTS assay (AID 1963587); also: nearly all actives have a fitted effect of over 30% in size; also: potency is read from the fitted curve at half-maximal effect
Method in brief: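 CHO cells stably expressing human HTR2A, plated 18 h, loaded with calcium dye 1 h at 37 C. Agonist mode: compounds added and intracellular calcium fluorescence recorded kinetically for 2 min at 1 sec intervals.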

[15] = target: Muscarinic acetylcholine receptor M1 (Homo sapiens) (UniProt P11229); assay: Cholinergic receptor muscarinic 1 (CHRM1) small molecule antagonists, cell-based qHTS assay (AID 1963588); also: nearly all actives have a fitted effect of over 40% in size
Sequence of Muscarinic acetylcholine receptor M1 (Homo sapiens) (P11229 whole entry, looked up): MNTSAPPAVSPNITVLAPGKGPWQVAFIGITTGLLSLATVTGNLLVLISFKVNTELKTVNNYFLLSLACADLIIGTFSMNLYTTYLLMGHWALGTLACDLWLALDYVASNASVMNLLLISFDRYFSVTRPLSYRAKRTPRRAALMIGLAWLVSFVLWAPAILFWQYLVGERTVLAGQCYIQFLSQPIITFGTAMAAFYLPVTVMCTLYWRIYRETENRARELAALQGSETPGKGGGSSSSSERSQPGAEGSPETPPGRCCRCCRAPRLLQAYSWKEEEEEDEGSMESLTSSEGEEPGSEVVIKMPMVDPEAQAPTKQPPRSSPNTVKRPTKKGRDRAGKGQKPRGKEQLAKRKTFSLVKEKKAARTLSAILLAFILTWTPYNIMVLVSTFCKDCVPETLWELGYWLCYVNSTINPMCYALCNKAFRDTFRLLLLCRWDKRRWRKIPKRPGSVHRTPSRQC
Method in brief: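 Compounds were tested at 15 concentrations in three independent runs. Dye-loaded CHRM1-CHO cells were exposed 5 min at room temperature before stimulation by acetylcholine added at 50nM. Intracellular calcium was read kinetically on FDSS for 3 min.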

[16] = target: Muscarinic acetylcholine receptor M1 (Homo sapiens) (UniProt P11229); assay: Cholinergic receptor muscarinic 1 (CHRM1) small molecule agonists, cell-based qHTS assay (AID 1963589); also: nearly all actives have a fitted effect of over 35% in size; also: potency is read from the fitted curve at half-maximal effect
Method in brief: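 Calcium flux read-out: kinetic fluorescence at 1 sec intervals after pin-tool compound addition to dye-loaded CHRM1-CHO cells (human M1). Agonist mode; 15 concentrations tested in triplicate independent runs.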

[17] = cAMP Responsive Elements (CRE) small molecule agonists, cell-based qHTS assay (AID 1963590)
Method in brief: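 Beta-lactamase reporter readout: LiveBLAzer B/G FRET substrate, 2 h at room temperature, added after 3 h compound treatment of CRE-bla HEK 293T cells at 37 C/5% CO2.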

Measured: Potency

N#Cc1ccc(C(c2ccc(C#N)cc2)n2cncn2)cc1
not listed: [13] | [14] | [15] | [16] | [17]
inactive: all other assays above

O=C1OC2(c3ccccc31)c1ccc(O)c(Br)c1Oc1c2ccc(O)c1Br
active: [2] 13.8 µM | [3] 7.76 µM | [4] 19.5 µM | [14] 1.55 µM | [16] 24.5 µM | [9] 68.6 µM | [11] 15.4 µM
inactive: [1] | [5] | [6] | [7] | [13] | [15]

O=C(Oc1ccccc1)c1cccc(C(=O)Oc2ccccc2)c1
active: [1] 1.15 µM
inactive: [2] | [3] | [4] | [5] | [6] | [14] | [15] | [16] | [11]

CCCCCCCCOC(=O)c1ccc(O)cc1
active: [5] 45.8 µM
not listed: [7] | [8] | [10] | [14]
inactive: all other assays above

NC(CCC(=O)O)C(=O)O (configuration not stated)
not listed: [7] | [10] | [17]
inactive: all other assays above

CC(C)CC(C)(C)C
not listed: [8] | [10] | [17]
inactive: all other assays above

O=Cc1ccccc1S(=O)(=O)O
not listed: [17]
inactive: all other assays above

CC(CCO)CCCC(C)(C)O (configuration not stated)
not listed: [10] | [14]
inactive: all other assays above

CCCCCOC(=O)COc1cc(N2C(=O)C3=C(CCCC3)C2=O)c(F)cc1Cl
active: [1] 61.1 µM
not listed: [8] | [9] | [10] | [15]
inactive: all other assays above

C/C=C1\C(=O)C[C@H]2[C@@H]3CCC4=CC(=O)CC[C@]4(C)[C@H]3CC[C@]12C
active: [1] 2.13 µM
not listed: [8] | [10] | [13] | [17]
inactive: all other assays above

CC1CCN(CCCC(=O)c2ccc(F)cc2)CC1
not listed: [12] | [13]
inactive: all other assays above

CCOc1ccc(NS(=O)(=O)c2ccc(N)cc2)nn1
not listed: [10] | [12] | [17]
inactive: all other assays above
